# Assay results from PubChem BioAssay AID903 (National Center for Advancing Translational Sciences (NCATS), 2007).
# About 340 (0.62%) of roughly 55,000 compounds were called active. Not shown: some 3% with an inconclusive outcome. The sample as a whole holds a higher share of actives than the screen did. Values without a mark were called inactive. Calls come from the whole dose curve; as a rule, active = well fitted cell-killing curve with a large enough effect; inconclusive = small, poorly fitted or top-dose-only effect; inactive = no such curve, though single readings can be large or run the other way.
# Experiment: qHTS Screen for Compounds that Selectively Target Cancer Cells with p53 Mutations: Cytotoxicity of p53 Null Cells at the Permissive Temperature; note: nearly all actives have a fitted effect of over 55% in size;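 for activity change, negative = cytotoxicity: 0% = DMSO only and -100% = full killing by 100 µM tamoxifen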
# Details: H1299-neo p53 null cells, ATP luminescence, 24 h, 32C; series mostly up to 46.1 µM; activity change, negative = cytotoxicity: at the top concentration
# Description: NIH Chemical Genomics Center [NCGC] NIH Molecular Libraries Screening Centers Network [MLSCN] MLSCN Grant: 1 X01 MH079844-01 Assay Submitter (PI): Dr. SUN, YI, University of Michigan NCGC Assay Overview: Synthetic Lethal Screen for Compounds to Kill Cancer Cells with p53 Mutation. Tumor suppressor gene p53 serves as a major cellular barrier against tumorigenesis. […] The goal of this screening is to identify small molecule probes that selectively kill cancer cells with mutations in p53. This screening was carried out using two lines of H1299 lung cancer cells. The H1299-p53 A138V line express a temperature sensitive p53 mutant (p53ts) in which the mutant p53 protein (A138V) is in the mutant confirmation when grown at 39C (the nonpermissive temperature) and in the wild type conformation when grown at 32C (the permissive temperature). A H1299-neo line (p53 null) grown at both 39C and 32C were used as counter-screens to filter out false positive associated with temperature shifting. The small molecular compounds that selectively target mutant p53-containing cancer cells were selected as candidate probes for further study. A cytotoxicity assay based on the measurement of ATP contents in cells was used in this screen. Concentration-responses of all the compounds in the library collection were determined in qHTS using the cell lines and temperature conditions as above.
# NCGC Assay Protocol Summary: Both the H1299-p53A138V and H1299-neo cell lines were provided by Dr.Yi Sun, a PI at the University Michigan. The cells were maintained and cultured at 37C. The resuspended frozen cells were used to plate the cells in the 1536-well assay plates at a density of 600 cells per well in 5 ul medium. The assay plates with the cells were incubated at 37C for 16 to 30 hours before the experiments. The library compounds in DMSO solution were added to the cells in assay plates and incubated 24 hours at 39C (for mutant p53 conformation) or 32C (for normal p53 conformation as control). An ATP_lite assay kit (PerkinElmer) was used to determine the cell viability. Tomaxifen (100uM) was used as the positive control for cell killing. Data were normalized to the controls for basal activity (DMSO only) and 100% killing (100uM tamoxifen). AC50 values were determined from concentration-response data modeled with the standard Hill equation. P53 assay protocol: 1. Reagent; 5 uL H1299-p53A138V or H1299-neo cell cells/well 2. Time; overnight; 37C incubation 3. Compounds; 23 nL; 5.9 nM to 46 uM 4. Controls; 23 nL; Tamoxifen 100 uM 5. Time; 24 hr; 32C incubation 6. Reagent; 3 uL; ATP_Lite reagent 7. Time; 20 min; Room Temperature 8. Detection; Luminescence; Viewlux plate reader Keywords: p53, synthetic lethal, cancer, cell viability, cytotoxicity, H1299 cell line, luminescence, MLSMR, MLSCN, NIH Roadmap, qHTS, NCGC
# Potency is the fitted concentration of half-maximal effect.
SMILES,"activity change, negative = cytotoxicity",Potency
CCCCC1N2CC3([N+](=O)[O-])CN1CC([N+](=O)[O-])(C2)C3(C)C (centres undefined),-16.9%,–
Cn1c(=O)c2c(nc(Oc3ccc(C#N)cc3)n2Cc2ccc(Cl)cc2Cl)n(C)c1=O,9.69%,–
CC(C)(C)c1ccc(C(=O)NCC(=O)OCN2C(=O)c3ccccc3C2=O)cc1,-4.46%,–
CCOc1ccc(NC(=O)CCc2c(C)nn(-c3ccc(N4CCCC4)nn3)c2C)cc1,-3.11%,–
CCOc1ccc(C(=O)Nc2ccc3nc4c(c(Nc5ccccc5OC)c3c2)CCCC4)cc1,-13%,–
Cc1nn2c(=O)cc(COC(=O)c3cccc(NC(=O)COc4ccccc4Cl)c3)nc2s1,–,12.6 µM (active)
O=C(Nc1ccccc1F)c1ccccc1-c1ccccc1,-0.487%,–
O=c1c(Cl)c(NCc2ccc(F)cc2Cl)cnn1C12CC3CC(CC(C3)C1)C2,-3.19%,–
CN(CC(=O)Nc1cccc(C(F)(F)F)c1)S(=O)(=O)c1cccs1,-3.2%,–
Cc1ccc(CSCC(N)C(=O)O)cc1 (centres undefined),-2.48%,–
COc1ccc(N2CCN(c3cc(C)nc4nncn34)CC2)cc1,0.606%,–
Cc1ccc(C)c(N2CCN(C(=O)C3CCC(CNS(=O)(=O)c4cccs4)CC3)CC2)c1 (centres undefined),41.1%,–
COc1ccc(S(=O)(=O)c2c(Nc3cccc(Cl)c3)sc(C(=O)c3ccccc3)c2N)cc1,5.07%,–
Cc1ccc(NC(=O)c2cn3c4c(ccc(Cl)c4c2=O)OC(C)C3)cc1C (centres undefined),-6.91%,–
COc1ccc(S(=O)(=O)n2nc(C)c(S(=O)(=O)N3CCCCCC3)c2C)cc1,-2.68%,–
Cc1c(NC(=O)Cc2ccccc2)cccc1-c1nc2cccnc2s1,2.04%,–
Cc1ccccc1NC(=O)CN1C(=O)C(C)(C)c2ccccc21,-2.97%,–
CCOc1ccc(NC(=O)c2ncoc2-c2ccco2)cc1,–,12.6 µM (active)
Cc1nn(-c2nc(-c3ccccc3)cc(C(F)(F)F)n2)c(C)c1Cl,5.91%,–
COc1ccc(CCNC(=O)CN2C(=O)COc3ccc(S(=O)(=O)N4CCCC4)cc32)cc1OC,3.84%,–
COc1ccc(NC(=O)CSc2nc3ncccc3[nH]2)c(OC)c1,-12.6%,–
O=C(NCc1ccc(F)cc1)c1ccc(Cn2c(SCc3ccc(F)cc3)nc3cccnc32)cc1,-23.4%,–
Cc1ccccc1CSCCNC(=O)c1ccc(Cl)c(S(=O)(=O)N2CCOCC2)c1,7.74%,–
CCc1nc2cccnc2n1-c1ccc(CC(=O)Nc2c(C)cccc2C)cc1,6.52%,–
COC(=O)c1ccc(NC(=O)c2cnn(-c3ccc(Cl)cc3)c2C2CCN(C(=O)OC(C)(C)C)CC2)cc1,16.5%,–

SMILES,"activity change, negative = cytotoxicity",Potency
CN(C)CCCNC(=S)NCc1ccc(Cl)cc1,-7.09%,–
O=C(NC1CC(=O)N(c2ccc(Cl)cc2)C1)C1CCCC1 (centres undefined),3.83%,–
O=C(COc1nc2ccccc2nc1N1CCOCC1)NCC(F)(F)F,-4.1%,–
CN(C(=O)CSc1nc2ccccc2n1Cc1ccccc1C#N)c1ccccc1,2.24%,–
Cc1cccc(N2CCN(C3=C(c4ccccc4)C(=O)c4ccccc43)CC2)c1C,4.86%,–
COc1cccc(C(c2c(O)cc(C)n(Cc3ccco3)c2=O)N2CCN(c3ccccc3)CC2)c1 (centres undefined),-0.758%,–
Cc1ccccc1-n1c(C)cc(/C=C2\NC(=O)NC2=O)c1C,–,11.2 µM (active)
Cc1ccc(NC(=S)N2CCN(c3ncccn3)CC2)cc1C,-16.9%,–
CCCN(CCC)c1c([N+](=O)[O-])c(=O)oc2ccccc12,3.8%,–
CCOc1ccc(NC(=O)c2cnn(-c3ccccc3)c2-n2cccc2)cc1,60.8%,–
Brc1ccc(-c2csc(N/N=C/c3ccc4c(c3)OCO4)n2)cc1,-5.38%,–
COc1ccc(-n2ccnc(NCCc3ccc(Cl)cc3)c2=O)cc1OC,0.865%,–
COc1ccc(CNC(=O)c2ccc3c(O)c(S(=O)(=O)c4ccccc4)c(=O)[nH]c3c2)cc1,-14.3%,–
Cc1c(NC(=O)C(C)(C)C)cccc1-c1nc2ccccc2s1,–,10 µM (active)
COc1ccc(N2CCN(c3nc(-c4ccccc4F)nc4ccccc34)CC2)cc1,13.6%,–
O=C(NC1CCCC1)C(c1ccccn1)N(C(=O)c1csnn1)C1CCCC1 (centres undefined),1.76%,–
CN(C)CCCO/N=C(\c1ccccc1)c1ccncc1,3.09%,–
COc1ccc(NC(=O)Nc2cccc(-c3noc(C)n3)c2)cc1,-14.2%,–
Cc1cccc(OCc2ccc(C(=O)Nc3ccc(F)cc3)cc2)c1,-16.1%,–
CCNC(=O)Cn1nc(C)n2c(cc3c(OC)cccc32)c1=O,-6.05%,–
Cc1cccc(N2CCN(C(=O)c3ccc(Nc4nc5ccccc5n5nnnc45)cc3)CC2)c1C,-5.36%,–
CCCS(=O)(=O)Nc1cccc(-c2cn3ccsc3n2)c1,-16.5%,–
COc1cccc(CNC(=O)C(NS(=O)(=O)c2ccc3nc(C)sc3c2)C(C)C)c1 (centres undefined),-7.22%,–
CCCCn1c(=O)c2oc3ccccc3c2n(CC(=O)Nc2ccccc2OC)c1=O,-9.59%,–
